An excerpt weighted towards active compounds, which were near 1.4% of everything screened.
BJeLR lethal = kills HRASV12-expressing BJeLR cells; 300,000 tested, 0.17% active; BJeLR (HRASV12) viability, CellTiter-Glo ATP luminescence, 48 h; inhibition, % (no concentration beside the values); in the data active means inhibition above about 50%
PrP UTR inh = inhibition of PrP 5' UTR reporter expression; cell-based PrP 5' UTR mRNA reporter, plate reader; inhibition, % (no concentration beside the values); 340,000 tested, 0.35% active; AID 488862; in the data active means inhibition above about 52%
SARS 3CLpro inh = SARS-CoV 3CLpro protease inhibition; P0C6X7; recombinant SARS-CoV 3CLpro, quenched FRET peptide cleavage; inhibition, % at 6 µM; 290,000 tested, 0.14% active; AID 1706; in the data active means inhibition above about 12%
RecA splice inh = blocks M. tuberculosis RecA intein splicing; 290,000 tested, 0.75% active; P9WHJ3; inhibition, % (no concentration beside the values); cell-free RecA intein splicing, fluorescence; AID 2221; in the data active means inhibition above about 30%
Target sequence (P9WHJ3 whole entry, looked up, canonical isoform): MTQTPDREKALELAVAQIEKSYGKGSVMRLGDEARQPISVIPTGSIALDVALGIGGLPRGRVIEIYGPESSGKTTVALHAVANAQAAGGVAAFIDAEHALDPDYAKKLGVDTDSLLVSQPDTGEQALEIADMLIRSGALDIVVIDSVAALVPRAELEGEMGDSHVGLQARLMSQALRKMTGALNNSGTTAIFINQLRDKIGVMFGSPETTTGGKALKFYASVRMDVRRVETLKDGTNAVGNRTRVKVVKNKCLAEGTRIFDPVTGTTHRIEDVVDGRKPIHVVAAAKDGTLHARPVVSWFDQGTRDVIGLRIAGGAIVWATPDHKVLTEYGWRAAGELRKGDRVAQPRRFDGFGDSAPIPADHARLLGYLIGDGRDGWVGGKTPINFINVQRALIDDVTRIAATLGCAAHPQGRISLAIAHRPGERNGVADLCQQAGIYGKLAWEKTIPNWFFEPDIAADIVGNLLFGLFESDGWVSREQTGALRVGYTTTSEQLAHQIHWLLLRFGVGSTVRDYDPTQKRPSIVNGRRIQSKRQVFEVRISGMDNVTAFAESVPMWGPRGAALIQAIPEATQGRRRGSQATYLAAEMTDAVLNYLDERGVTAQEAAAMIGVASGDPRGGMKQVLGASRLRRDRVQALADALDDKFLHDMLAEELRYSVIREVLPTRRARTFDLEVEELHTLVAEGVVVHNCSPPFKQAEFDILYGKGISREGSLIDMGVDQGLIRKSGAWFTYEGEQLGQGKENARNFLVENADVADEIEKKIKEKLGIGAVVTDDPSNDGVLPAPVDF
Mtb hypoxia rep = reduces hypoxia-regulated biosensor signal in M. tuberculosis. 300,000 tested, 0.1% active. AID 1159583. fluorescence inhibition, % (test concentration not listed). M. tuberculosis hypoxia-regulated fluorescent reporter, fluorescence; in the data active means fluorescence inhibition mostly above about 23%, no sharp cut-off; inactive means mostly below about 17%
PrPC surface inh = cell surface PrPC inhibition, primary TR-FRET screen; TR-FRET read-out; P04156; inhibition, % at 13.8 µM; AID 720596; 370,000 tested, 0.43% active; in the data active means inhibition above about 24%
PrPC confirm = confirmation of inhibitors of cell surface human prion protein. shares compounds with PrPC surface inh. cell surface PrPC level, TR-FRET. inhibition, % at 13.8 µM. 1,500 tested, 65% active. AID 743200; in the data active means inhibition above about 25%
LD9 tox = kills or reduces viability of LD9 cells in PrPc counter-screen. shares compounds with PrPC surface inh. LD9 cells cytotoxicity, luminescence viability. inhibition, % at 13.8 µM. 1,500 tested, 29% active; in the data active means inhibition above about 9.5%
Numbers stand for hits; - = inactive; . = not tested or not shown; ! = not active in a repeat.

SMILES | BJeLR lethal | PrP UTR inh | SARS 3CLpro inh | RecA splice inh | Mtb hypoxia rep | PrPC surface inh | PrPC confirm | LD9 tox
Cc1nn(-c2ccccc2)c(N)c1C1(O)C(=O)N(C(C)C)c2ccccc21 (stereo not given) | - | - | - | - | - | - | . | .
Cc1ccc(S(=O)(=O)N2C(c3ccc(Cl)cc3)CC=C(C(=O)O)C2c2cccc(Cl)c2)cc1 (stereo not given) | . | . | . | . | - | . | . | .
Cc1ccc(N(C(=O)CCC(=O)Nc2cc(C)on2)C(C(=O)NC2CCCC2)c2ccccc2)cc1 (stereo not given) | - | - | - | - | - | - | . | .
CC(/C=C/c1ccccc1)=NNC(=O)c1cnccn1 | . | . | . | . | - | . | . | .
Cc1ccc(-n2c(SCC(=O)NN=C/C=C/c3ccccc3[N+](=O)[O-])nc3ccccc3c2=O)cc1 | . | . | . | . | - | . | . | .
CC(=O)c1cnc(Nc2cccc(Cl)c2Cl)s1 | - | - | - | - | - | 26.3 | - | -
COc1ccc2c(c1)C[C@]1(C)c3ccccc3C(=O)N(Cc3ccccc3)C21 (stereo not given in full) | . | . | . | . | - | . | . | .
O=C(CN(CCc1ccccc1)S(=O)(=O)c1ccc(Cl)cc1)NN=Cc1ccc2c(c1)OCO2 | . | . | . | . | - | . | . | .
CCOC(=O)C1C2COc3ccccc3C2N2C(=O)N(c3ccc(Cl)cc3)C(=O)[C@@]12C (stereo not given in full) | . | . | . | . | - | . | . | .
C=C(C)C(=O)Nc1cccc(C2=NOC3(C2)C[C@@H](C(N)=O)N(C(=O)[C@H]2CCC(=O)N2)C3)c1 (stereo not given in full) | - | - | . | - | . | 50 | 38 | -
CC(=O)c1cnc(Nc2ccccc2)s1 | - | - | - | - | - | - | . | .
Cc1nc(SCCC(=O)O)c2ccccc2n1 | - | - | - | - | - | 102.8 | 118.9 | -
CCCCCCSc1ccc(-c2nc3ccc(Cl)cn3c2NCCCC)cc1OC | . | - | . | . | - | 33.4! | - | -
CCC(C)C1C(C#N)=C(N)Oc2n[nH]c(C)c21 (stereo not given) | - | - | - | - | - | - | . | .
NS(=O)(=O)c1ccc(CCNC(=O)CSc2ncnc3ccccc23)cc1 | - | - | - | - | - | 26.7 | 45.2 | -
NC(=O)C1=C[C@@H](c2coc3ccccc3c2=O)C[C@@H](OCc2ccc(CO)cc2)O1 | - | - | - | - | . | 40 | 31 | -
COc1ccc2[nH]c3c(=S)nc[nH]c3c2c1 | - | - | - | - | - | 84.9 | 104.0 | -
Cc1ccc(NS(=O)(=O)c2cc(C(=O)NCc3ccccn3)ccc2Cl)cc1 | - | - | - | - | - | 40 | 35 | -
NC(=O)c1ccc2c(=O)c(O)c(-c3cc(Cl)c(N)c(Cl)c3)[nH]c2c1 | - | - | - | - | . | 28.8 | - | -
Cc1cc2c3c(c1)C1(C(=O)N3C(C)(C)CC2C)C(C#N)=C(N)Oc2n[nH]c(C)c21 (stereo not given) | - | - | - | - | - | - | . | .
CC(=O)ON=C1C(=O)N(Cc2ccc(C)cc2)c2ccccc21 | . | . | . | . | - | . | . | .
NC(=O)C1=CC(c2coc3ccccc3c2=O)CC(OCc2ccc(CO)cc2)O1 (stereo not given) | . | . | . | . | - | . | . | .
C=C1C(=O)C23C(O)C1CCC2C12CCCC(C)(COC(C)=O)C1C(O)C3(O)OC2 (stereo not given) | . | - | . | . | . | 75.2 | 77.4 | 93.2
Cc1cccc(OCc2n[nH]c(=S)o2)c1C | - | - | - | . | - | - | . | .
CCN(CC)S(=O)(=O)c1ccc(NC(=O)CSc2ncnc3ccccc23)cc1 | - | - | - | - | . | 47.1 | 59.8 | -
SMILES | BJeLR lethal | PrP UTR inh | SARS 3CLpro inh | RecA splice inh | Mtb hypoxia rep | PrPC surface inh | PrPC confirm | LD9 tox
CC(C)(C)NC(=O)C(c1ccncc1)N(Cc1ccc(F)cc1)C(=O)c1ccc(-c2ccccc2)[nH]1 (stereo not given) | - | - | - | - | - | 27 | - | -
NC(=O)CSc1nnc2n(-c3ccccc3)c(=O)c3c4c(sc3n12)CCCCC4 | - | - | - | - | . | 51 | 86 | -
Cc1ccccc1C(=O)NNc1ccc(-c2csnn2)cc1 | - | - | - | - | - | 24.6 | - | -
CC(=O)CCC1C2C(O)C(C(C)C)C(OC(=O)/C=C/c3ccccc3)CC12C (stereo not given) | - | - | . | - | . | - | . | .
Cc1cc(NC(=O)CCC(=O)N(c2ccccc2)C(C(=O)NC2CCCC2)c2cccs2)no1 (stereo not given) | - | - | - | - | . | 63 | 59 | -
CC(=O)CSc1ncnc2sc3c(c12)CCC3 | - | - | - | - | - | - | . | .
O=C(C=Cc1ccc(F)cc1)NC(=S)N1CCOCC1 | . | . | . | . | - | . | . | .
Cc1cc(NC(=O)CCC(=O)N(c2ccccc2)C(C(=O)NC2CCCC2)c2ccccc2)no1 (stereo not given) | - | - | - | - | . | 35 | 52 | -
CCc1nc2c(OCCC3CCCCC3)cccn2c1N(C)C(=O)c1cccs1 | . | . | . | . | . | 27 | - | -
O=C(Nc1ccc(N2CCOCC2)c2nonc12)C1CCCC1 | - | - | - | - | . | - | . | .
CC1COC(=O)C(Cc2ccc(F)cc2)CC=CCC(CC(=O)N(CCO)Cc2ccccc2)C(=O)N1 (stereo not given) | . | . | . | . | - | . | . | .
COc1ccc(NC(=O)c2cc(S(=O)(=O)N(C)C)ccc2N2CCCC2)cc1Cl | - | - | - | - | - | 24 | - | -
COc1ccc(CNC(=O)c2ccc3c(c2)N(C)CCS3)cc1 | - | - | - | - | - | - | . | .
CO[C@H]([C@H](C)/C=C/N(C)C=O)[C@@H](C)C(=O)CC[C@H](C)[C@H](O)[C@H](C)[C@H]1OC(=O)/C=C/C(C)=C/C[C@H](O)C[C@@H]2C=CC[C@@H](C[C@H](OC)[C@@H](CO)[C@@H](OC)C[C@@H](OC)[C@@H]1C)O2 | . | . | . | . | . | 38.3 | 34.2 | 24.5
C=C1CCN(C(CC(C)C)C(=O)N2CCCC2)S(=O)(=O)c2ccccc21 (stereo not given) | . | . | . | . | - | . | . | .
O=C(NN=Cc1cccnc1)C1CCCN(S(=O)(=O)c2ccccc2)C1 (stereo not given) | . | . | . | . | - | . | . | .
COc1ccc2c(c1)CCC1(C)CC(=O)C(Br)=C21 (stereo not given) | . | . | . | . | . | 42 | 68 | -
COC(=O)c1cccc(Oc2nc(N3CCOCC3)nc(N3CCOCC3)n2)c1 | . | . | - | . | . | . | . | .
CCC(C)C(NC(=O)OC(C)(C)C)c1cn(C(Cc2ccc(O)cc2)C(=O)N2CCN(C(=O)OC(C)(C)C)CC2)nn1 (stereo not given) | . | . | . | . | - | . | . | .
CCOC1OC(C(=O)N2CCCCCCC2)=CC(c2cn(C(C)=O)c3ccccc23)C1CCCO (stereo not given) | . | . | . | . | - | . | . | .
CCOc1ccc(Cl)cc1-c1cc(C(=O)Nc2ccc(OC)cc2OC)[nH]n1 | . | . | . | . | . | - | . | .
Cc1cc(OCC(C)C)ccc1/C(O)=C1/C(=O)C(=O)N(Cc2cccnc2)C1c1ccncc1 (stereo not given) | - | - | - | - | - | 35 | 54 | -
CC1CCN(C2=NN3C(=N)/C(=C\c4ccc(OC(=O)c5ccco5)cc4)C(=O)N=C3S2)CC1 | - | - | - | - | . | - | . | .
CC1CCC(NC(=O)CNC(=O)Cc2cccc3ccccc23)CC1 (stereo not given) | - | - | - | . | - | 31.2 | - | -
CC(C)(C)c1ccccc1NC(=O)Nc1nc(C(N)c2ccccc2)cs1 (stereo not given) | . | . | . | . | . | - | . | .
SMILES | BJeLR lethal | PrP UTR inh | SARS 3CLpro inh | RecA splice inh | Mtb hypoxia rep | PrPC surface inh | PrPC confirm | LD9 tox
Cc1nc(SCC(=O)Nc2cc(C(N)=O)cc(C(N)=O)c2)c2c(C)c(C)sc2n1 | - | - | - | - | - | 84.9 | 94.0 | -
O=C(NCc1ccccn1)c1coc(=O)c(Br)c1 | - | - | - | - | - | 26.9 | - | -
CC(Cc1ccccc1)=NNC(=O)CCCC(=O)NN=C(C)Cc1ccccc1 | . | . | . | . | - | . | . | .
Cc1c(N/N=C(\C#N)C(=O)c2ccc(Cl)cc2)c(=O)n(-c2ccccc2)n1C | - | - | - | - | - | 34 | 26 | 25
CNS(=O)(=O)c1cccc(C(=O)OCC(=O)NC(C)CCc2ccccc2)c1 (stereo not given) | - | - | - | - | - | - | . | .
CSCCC(Nc1ncnc2ccc(Br)cc12)C(=O)O (stereo not given) | - | - | - | - | - | 42 | 104 | -
Cc1cc2cc(CNS(=O)(=O)c3ccccc3)ccc2n1C | - | - | - | - | - | 35 | 29 | -

Screening results (PubChem)
